Test results: PubChem BioAssay AID1159580 (chemical genetic matrix, 2015)
“And” between values parts separate entries of the source, which are not always exact repeats. Identical values can stand only once. Hit rate of the full screen: of about 5,500 compounds, about 2,000 (36%) were called active. Inconclusive results (about 18%) are left out. No stated cut-off is given here; in the data, active means normalized growth mostly below about 0.91 (no sharp cut-off); inconclusive means no clear call, values can overlap the other calls; inactive means mostly above about 0.92. This is one part of the list.

Test: chemical genetic growth profiling, strain panel (AID 1159580);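 further: tested at 20 µM; growth read once vehicle control cultures reached saturation at 30 °C; 1 = growth at the plate median or of vehicle wells; lower values mean less growth of the strain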
Settings: S. cerevisiae deletion strains, growth OD

Measured: normalized growth

COP(N)(=O)SC (configuration not stated)
inactive: locus YAL013W, strain DEP1, hits give low values 1 | locus YAL021C, strain ccr4, hits give low values 0.981 | locus YAL026C, strain drs2, hits give low values 1.01 | locus YAL030W, strain snc1, hits give low values 1 | locus YBL061C, strain skt5, hits give low values 1.01 | locus YBR009C, strain hhf1, hits give low values 1.02 | locus YBR021W, strain FUR4, hits give low values 1.01 | locus YBR023C, strain chs3, hits give low values 1.01 | locus YBR171W, strain sec66, hits give low values 1 | locus YBR229C, strain ROT2, hits give low values 0.978 | locus YBR231C, strain swc5, hits give low values 1.01 | locus YBR279W, strain paf1, hits give low values 1.01 | locus YCL011C, strain gbp2, hits give low values 1 | locus YCL016C, strain dcc1, hits give low values 1 | locus YCL029C, strain bik1, hits give low values 1.01 | locus YCL061C, strain MRC1, hits give low values 0.997 | locus YCL069W, strain vba3, hits give low values 1 | locus YCR088W, strain abp1, hits give low values 1 | locus YDL005C, strain med2, hits give low values 1 | locus YDL035C, strain GPR1, hits give low values 1.01 | locus YDL040C, strain nat1, hits give low values 1.01 | locus YDL074C, strain BRE1, hits give low values 0.993 | locus YDL101C, strain DUN1, hits give low values 0.978 | locus YDL134C, strain PPH21, hits give low values 1.01 | locus YDL185W, strain tfp1, hits give low values 1.01 | locus YDL192W, strain arf1, hits give low values 1.01 | locus YDR001C, strain nth1, hits give low values 0.994 | locus YDR069C, strain doa4, hits give low values 1.01 | locus YDR101C, strain arx1, hits give low values 1 | locus YDR137W, strain rgp1, hits give low values 1.01 | locus YDR150W, strain NUM1, hits give low values 0.987 | locus YDR159W, strain sac3, hits give low values 1.02 | locus YDR162C, strain NBP2, hits give low values 0.993 | locus YDR195W, strain ref2 0.999 | locus YDR297W, strain sur2, hits give low values 1 | locus YDR318W, strain mcm21, hits give low values 1.01 | locus YDR334W, strain swr1, hits give low values 1 | locus YDR335W, strain msn5, hits give low values 0.998 | locus YDR388W, hits give low values 1.01 | locus YDR392W, strain spt3, hits give low values 1.01 | locus YDR502C, strain sam2, hits give low values 1.01 | locus YEL003W, strain gim4, hits give low values 1 | locus YEL037C, strain rad23, hits give low values 0.998 | locus YEL061C, strain CIN8 (second series), hits give low values 1.01 | locus YEL061C, strain CIN8, hits give low values 1 | locus YER015W, strain faa2, hits give low values 1.01 | locus YER016W, strain bim1, hits give low values 1.01 | locus YER110C, hits give low values 1.01 | locus YER111C, strain swi4, hits give low values 1.01 | locus YER155C, strain BEM2 (second series), hits give low values 1.02 | locus YER155C, strain BEM2, hits give low values 0.98 | locus YER167W, strain BCK2, hits give low values 1 | locus YFR010W, strain ubp6, hits give low values 0.994 | locus YGL078C, strain dbp3, hits give low values 1.01 | locus YGL086W, strain mad1, hits give low values 1.01 | locus YGL167C, strain pmr1, hits give low values 1.01 | locus YGL173C, strain kem1, hits give low values 1.02 | locus YGL227W, strain vid30, hits give low values 1.01 | locus YGL240W, strain doc1, hits give low values 1.02 | locus YGL248W, strain PDE1, hits give low values 1.01 | locus YGL253W, strain hxk2, hits give low values 0.997 | locus YGR078C, strain PAC10, hits give low values 0.997 | locus YGR135W, strain pre9, hits give low values 0.999 | locus YGR229C, strain SMI1, hits give low values 1 | locus YGR252W, strain gcn5, hits give low values 1.02 | locus YHR013C, strain ard1, hits give low values 0.994 | locus YHR027C, strain rpn1, hits give low values 1 | locus YHR030C, strain SLT2, hits give low values 0.986 and 1.05 | locus YHR079C, strain IRE1 (second series), hits give low values 1.02 | locus YHR079C, strain IRE1, hits give low values 1.07 | locus YHR094C, strain hxt1, hits give low values 1.01 | locus YHR129C, strain ARP1, hits give low values 0.998 | locus YHR142W, strain chs7, hits give low values 0.982 | locus YHR200W, strain rpn10, hits give low values 1.01 | locus YIL066C, strain RNR3, hits give low values 1.03 | locus YIL073C, strain SPO22, hits give low values 1.06 | locus YIL125W, strain kgd1, hits give low values 1 | locus YIR030C, strain dcg1, hits give low values 1.01 | locus YJL092W, strain hpr5, hits give low values 0.998 | locus YJL095W, strain BCK1 (second series), hits give low values 1.01 | locus YJL095W, strain BCK1, hits give low values 0.99 and 1.03 | locus YJL115W, strain asf1, hits give low values 1 | locus YJL129C, strain trk1, hits give low values 0.993 | locus YJL134W, strain LCB3, hits give low values 1 | locus YJL154C, strain vps35, hits give low values 0.998 | locus YJL164C, strain tpk1, hits give low values 1 | locus YJL166W, strain qcr8, hits give low values 1.01 | locus YJL168C, strain set2, hits give low values 1.01 | locus YJL187C, strain SWE1 (second series), hits give low values 1.01 | locus YJL187C, strain SWE1, hits give low values 1.01 | locus YJR043C, strain POL32, hits give low values 1.02 | locus YJR066W, strain TOR1, hits give low values 0.985
